Measured values published in PubChem BioAssay (Tox21).
Results filed as inconclusive are left out. A call without a number means that no potency is given here. Active and inactive are the calls of the source. Unless noted, the call rests on the fitted dose curve; in most records, active means well fitted curve in the direction sought with a large enough effect in the repeat runs; inconclusive means weak or mixed curves; inactive means no such curve, though single readings can be large; an effect the other way counts as inactive or inconclusive.

Key:
[1] = qHTS assay to identify small molecule antagonists of the androgen receptor (AR) signaling pathway using the MDA cell line in the presence of 0.5 nM R1881 - cell viability counter screen (AID 1259242); further: nearly all actives have a fitted effect of over 45% in size
In short: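 Viability of MDA-kb2 cells was multiplexed with the luciferase AR readout; after 16 hr with compounds and R1881 at 0.5 nM final, CellTiter-Fluor fluorescence was recorded.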

[2] = target: Androgen receptor (Homo sapiens) (UniProt P10275); test: qHTS assay to identify small molecule antagonists of the androgen receptor (AR) signaling pathway using the MDA cell line in the presence of 0.5 nM R1881 (AID 1259243); further: nearly all actives have a fitted effect of over 50% in size; further: potency means the concentration at half of the fitted maximal effect
Androgen receptor (Homo sapiens), sequence (P10275 whole entry, looked up): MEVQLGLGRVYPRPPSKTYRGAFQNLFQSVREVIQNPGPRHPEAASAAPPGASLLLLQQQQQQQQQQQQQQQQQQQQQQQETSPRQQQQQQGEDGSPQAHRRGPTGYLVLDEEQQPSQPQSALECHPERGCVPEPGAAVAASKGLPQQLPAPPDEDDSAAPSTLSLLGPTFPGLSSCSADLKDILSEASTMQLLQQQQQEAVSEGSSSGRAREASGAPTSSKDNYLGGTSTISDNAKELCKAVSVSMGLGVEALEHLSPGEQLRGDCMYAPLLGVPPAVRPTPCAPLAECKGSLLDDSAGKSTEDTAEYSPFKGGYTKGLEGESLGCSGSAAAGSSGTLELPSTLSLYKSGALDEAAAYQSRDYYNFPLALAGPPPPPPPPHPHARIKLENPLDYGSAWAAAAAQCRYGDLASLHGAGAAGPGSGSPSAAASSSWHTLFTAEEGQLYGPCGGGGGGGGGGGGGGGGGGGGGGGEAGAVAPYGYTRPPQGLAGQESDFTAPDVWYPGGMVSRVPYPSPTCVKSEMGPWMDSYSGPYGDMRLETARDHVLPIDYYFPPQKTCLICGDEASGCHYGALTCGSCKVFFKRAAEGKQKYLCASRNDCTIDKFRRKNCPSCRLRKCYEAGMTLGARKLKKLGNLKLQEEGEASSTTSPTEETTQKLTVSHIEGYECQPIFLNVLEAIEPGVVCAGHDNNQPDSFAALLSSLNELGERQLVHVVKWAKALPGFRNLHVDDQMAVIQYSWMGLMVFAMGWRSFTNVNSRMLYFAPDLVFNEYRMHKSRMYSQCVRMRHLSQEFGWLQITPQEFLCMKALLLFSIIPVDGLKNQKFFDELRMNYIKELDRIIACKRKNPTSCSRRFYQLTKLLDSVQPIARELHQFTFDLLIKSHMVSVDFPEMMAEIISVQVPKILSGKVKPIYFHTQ
In short: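 Reporter cells cultured without CO2 receive test chemicals, then 0.5 nM R1881 final; after 16 hr at 37C, ONE-Glo is added and light output recorded.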

[3] = qHTS assay to identify small molecule phospholipidosis (PLD) inducers (AID 1259344; active means well fitted curve in the direction sought with a large enough effect; an effect the other way counts as inactive or inconclusive)
In short: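 Phospholipidosis is scored by imaging LipidTOX-stained pits in HepG2 cells exposed to compound for 24 h at 37 C; pit counts and integrated intensities per well and per cell serve as outputs.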

[4] = qHTS assay to identify small molecule HDAC inhibitors (AID 1259364);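 further: wild-type HCT-116 cells with endogenous class I/II HDAC activity; top concentration of the series differs between compounds; nearly all actives have a fitted effect of over 45% in size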
In short: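 Read-out: luminescence of HDAC-Glo I/II reagent, 30 min RT, reflecting class I/II deacetylase activity in whole HCT-116 cells pre-exposed 2 h to DMSO-dissolved compounds.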

[5] = qHTS assay to identify small molecule agonists of the sonic hedgehog signaling (Shh) pathway - cell viability counter screen (AID 1259366); further: nearly all actives have a fitted effect of over 50% in size
In short: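 Same-well cytotoxicity read. Gli1-Luc reporter 3T3 cells; compounds 24hr, 37C/5% CO2; CellTiter-Fluor fluorescence.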

[6] = qHTS assay to identify small molecule antagonists of the sonic hedgehog signaling (Shh) pathway - cell viability counter screen (AID 1259367); further: nearly all actives have a fitted effect of over 55% in size
In short: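 Cells: 3T3 Gli1-Luc, 2,000/well, 4 hr pre-incubation. Compounds in DMSO, then conditioned medium. Incubation 24 hr, 37C, 5% CO2. CellTiter-Fluor at 23 hr, 1 hr, fluorescence.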

[7] = qHTS assay to identify small molecule agonists of the androgen receptor (AR) signaling pathway in the presence of an antagonist - cell viability counter screen (AID 1259379); further: nearly all actives have a fitted effect of over 25% in size; further: potency means the concentration at half of the fitted maximal effect
In short: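 Seed MDA-kb2 at 3,000 cells/well; incubate 5 hr, 37C, 0% CO2. Add nilutamide to 3.0uM final, then pin compounds at 15 concentrations. Incubate 16 hr. Add CellTiter-Fluor at 15 hr, read fluorescence after 1 hr.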

[8] = qHTS assay to identify small molecule agonists of the estrogen receptor beta (ER-beta) signaling pathway - cell viability counter screen (AID 1259380); further: nearly all actives have a fitted effect of over 30% in size
In short: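 CellTiter-Glo read, 30 min RT, same wells as bla assay; cells ER-beta-UAS-bla HEK293T; 16 hr compound, 37C; medium 2% charcoal-stripped FBS.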

[9] = target: Androgen receptor (Homo sapiens) (UniProt P10275); test: qHTS assay to identify small molecule agonists of the androgen receptor (AR) signaling pathway in the presence of an antagonist (AID 1259381; calls by dose curve; further: nearly all actives have a fitted effect of over 15% in size; further: potency means the concentration at half of the fitted maximal effect)
In short: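 Test compounds at 15 concentrations were incubated for 16hr with MDA-kb2 reporter cells in presence of 3.0uM nilutamide (final). Signal: ONE-Glo luciferase luminescence.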

[10] = qHTS assay to identify small molecule antagonists of the estrogen receptor beta (ER-beta) signaling pathway - cell viability counter screen (AID 1259382);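 further: HEK293T cells carrying ER-beta-UAS-bla reporter stimulated with estradiol; series mostly up to about 92 µM; nearly all actives have a fitted effect of over 55% in size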
In short: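 In this multiplexed counter screen, cells were seeded at 2,000 per well in medium with 2% charcoal-stripped FBS and incubated 6 hr before compound and 1nM final E2 were added. Sixteen hours later, ATP-based luminescence reported viability.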

[11] = qHTS assay to identify small molecule agonists or antagonists of the thyroid stimulating hormone receptor (TSHR) signaling pathway - wild type cell line counter screen (AID 1259384; calls by dose curve)
In short: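 Counter screen in untransfected Hek293: compounds (15-point titration, triplicate) plus phosphodiesterase inhibitor Ro20-1724 added after 18 h plating; 30 min RT. Intracellular cAMP via competitive d2/cryptate immunoassay, 1 h incubation.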

[12] = target: Thyrotropin receptor (Homo sapiens) (UniProt P16473); test: qHTS assay to identify small molecule antagonists of the thyroid stimulating hormone receptor (TSHR) signaling pathway (AID 1259385; calls by dose curve; further: nearly all actives have a fitted effect of over 20% in size)
Thyrotropin receptor (Homo sapiens), sequence (P16473 whole entry, looked up): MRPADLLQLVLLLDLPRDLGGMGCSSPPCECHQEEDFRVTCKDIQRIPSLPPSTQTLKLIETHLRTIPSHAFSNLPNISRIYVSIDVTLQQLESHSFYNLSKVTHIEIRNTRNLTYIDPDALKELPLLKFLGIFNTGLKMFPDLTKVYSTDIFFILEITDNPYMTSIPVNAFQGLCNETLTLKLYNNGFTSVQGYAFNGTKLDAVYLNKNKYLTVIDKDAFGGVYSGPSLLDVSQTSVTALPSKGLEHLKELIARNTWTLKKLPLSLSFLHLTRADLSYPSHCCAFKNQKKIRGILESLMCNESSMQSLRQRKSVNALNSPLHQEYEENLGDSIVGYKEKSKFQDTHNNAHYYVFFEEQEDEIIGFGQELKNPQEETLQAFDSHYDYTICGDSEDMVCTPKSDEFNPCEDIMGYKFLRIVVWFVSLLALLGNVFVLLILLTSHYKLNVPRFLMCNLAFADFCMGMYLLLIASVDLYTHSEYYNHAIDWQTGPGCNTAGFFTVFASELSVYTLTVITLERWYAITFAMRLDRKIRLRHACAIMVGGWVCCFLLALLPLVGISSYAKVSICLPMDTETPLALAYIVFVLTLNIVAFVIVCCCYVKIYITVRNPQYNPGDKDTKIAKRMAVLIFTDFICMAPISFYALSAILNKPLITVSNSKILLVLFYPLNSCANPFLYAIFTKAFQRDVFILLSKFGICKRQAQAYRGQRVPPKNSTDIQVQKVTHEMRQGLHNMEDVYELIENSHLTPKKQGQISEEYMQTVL
In short: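 Antagonist mode: compound-treated TSHR-expressing HEK293 cells were stimulated with 1.5 ng/mL TSH (final) in presence of Ro20-1724 for 30 min at RT. HTRF cAMP detection after 1 h; each compound tested at 15 concentrations, triplicate.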

[13] = qHTS assay to identify small molecule agonists of the estrogen receptor alpha (ER-alpha) signaling pathway in the presence of an antagonist - cell viability counter screen (AID 1259386);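 further: series mostly up to about 92 µM; cells exposed to compounds for 22 h at 37 °C before the viability read; nearly all actives have a fitted effect of over 30% in size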
In short: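 Viability counter screen using VM7Luc4E2 (full-length ER-alpha, four ERE-luciferase). The cells were treated with compounds alongside ICI-182,780 10.0nM for 22hr, and live-cell protease fluorescence was quantified with CellTiter-Fluor.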

[14] = target: Estrogen receptor (Homo sapiens) (UniProt P03372); test: qHTS assay to identify small molecule antagonists of the estrogen receptor alpha (ER-alpha) signaling pathway using the BG1 cell line in the presence of 0.1 nM 17-beta-estradiol (AID 1259244); further: nearly all actives have a fitted effect of over 50% in size; further: potency means the concentration at half of the fitted maximal effect
Estrogen receptor (Homo sapiens), sequence (P03372 whole entry, looked up): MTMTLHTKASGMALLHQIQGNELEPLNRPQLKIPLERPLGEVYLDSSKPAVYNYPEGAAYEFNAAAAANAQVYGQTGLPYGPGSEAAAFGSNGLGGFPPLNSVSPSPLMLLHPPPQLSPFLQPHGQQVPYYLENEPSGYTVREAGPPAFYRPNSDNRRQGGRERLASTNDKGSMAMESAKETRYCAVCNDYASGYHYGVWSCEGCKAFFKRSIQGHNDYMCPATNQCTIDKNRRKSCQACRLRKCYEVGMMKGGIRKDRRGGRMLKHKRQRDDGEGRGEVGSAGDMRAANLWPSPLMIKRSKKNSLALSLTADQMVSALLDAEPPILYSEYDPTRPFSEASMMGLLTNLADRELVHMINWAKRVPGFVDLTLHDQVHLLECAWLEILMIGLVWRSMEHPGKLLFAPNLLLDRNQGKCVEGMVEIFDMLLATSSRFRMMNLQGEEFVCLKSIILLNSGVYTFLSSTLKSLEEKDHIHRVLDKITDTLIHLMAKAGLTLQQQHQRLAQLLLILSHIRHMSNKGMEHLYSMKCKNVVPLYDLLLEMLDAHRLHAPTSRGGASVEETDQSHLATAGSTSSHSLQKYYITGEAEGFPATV
In short: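 Estradiol at 0.1 nM (final) stimulates the endogenous ER-alpha of VM7Luc4E2 cells carrying an ERE-driven luciferase; compounds are co-incubated 22 h at 37C and luciferase output quantified by luminescence.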

[15] = qHTS assay to identify small molecule HDAC inhibitors - cell viability counter screen (AID 1259365); further: series mostly up to about 92 µM; nearly all actives have a fitted effect of over 50% in size
In short: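 After overnight seeding at 1,500 cells per well, wild-type HCT-116 cultures took up compounds in DMSO for 2hr at 37 C. Viable cell content came from luminescence with CellTiter-Glo.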

[16] = qHTS assay to identify small molecule agonists of the sonic hedgehog signaling (Shh) pathway (AID 1259368; calls by dose curve;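 further: NIH/3T3-derived 3T3Gli1-Luc cells carrying a stable Gli1-driven firefly luciferase reporter; series mostly up to about 92 µM; nearly all actives have a fitted effect of over 15% in size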)
In short: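 A Gli1 transcriptional response element controlled firefly luciferase in 3T3Gli1-Luc cells. Compounds and a positive control were added 4 hr after plating, and cells were incubated a further 24 hr at 37 C before luminescence detection.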

[17] = qHTS assay to identify small molecule antagonists of the sonic hedgehog signaling (Shh) pathway (AID 1259369; calls by dose curve; further: nearly all actives have a fitted effect of over 45% in size; further: potency means the concentration at half of the fitted maximal effect)
In short: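 For antagonist detection, the reporter line received test compounds together with conditioned medium, incubated 24hr at 37 C, 5% CO2, then luminescence was recorded following 30min room-temperature luciferase reagent incubation.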

[18] = target: Estrogen receptor beta (Homo sapiens) (UniProt Q92731); test: qHTS assay to identify small molecule agonists of the estrogen receptor beta (ER-beta) signaling pathway (AID 1259377; active means well fitted activation curve with a large enough effect in the signal ratio in the repeat runs, not every such curve was filed as active; the % refers to the signal ratio)
Estrogen receptor beta (Homo sapiens), sequence (Q92731 whole entry, looked up): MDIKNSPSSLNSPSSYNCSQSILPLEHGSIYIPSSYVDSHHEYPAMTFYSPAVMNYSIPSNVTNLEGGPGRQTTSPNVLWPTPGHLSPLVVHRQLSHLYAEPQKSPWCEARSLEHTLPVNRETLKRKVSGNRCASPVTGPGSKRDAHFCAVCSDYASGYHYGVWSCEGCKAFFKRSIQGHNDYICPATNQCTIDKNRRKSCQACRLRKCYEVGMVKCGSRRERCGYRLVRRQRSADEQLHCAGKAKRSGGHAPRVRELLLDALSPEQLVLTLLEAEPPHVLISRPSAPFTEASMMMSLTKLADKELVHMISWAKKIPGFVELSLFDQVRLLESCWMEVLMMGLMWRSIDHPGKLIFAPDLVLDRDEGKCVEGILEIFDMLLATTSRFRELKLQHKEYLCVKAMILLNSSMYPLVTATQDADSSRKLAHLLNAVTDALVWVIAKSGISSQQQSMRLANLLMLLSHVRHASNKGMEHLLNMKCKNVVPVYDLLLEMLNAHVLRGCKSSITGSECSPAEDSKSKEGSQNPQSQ
In short: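 Read-out: beta-lactamase FRET fluorescence. Cell line: ER-beta-UAS-bla HEK293T in 2% charcoal-stripped FBS. Exposure: 16 hr at 37C. Substrate step: 2 h at room temperature.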

[19] = target: Estrogen receptor beta (Homo sapiens) (UniProt Q92731); test: qHTS assay to identify small molecule antagonists of the estrogen receptor beta (ER-beta) signaling pathway (AID 1259378; active means well fitted inhibition curve with a large enough effect in the signal ratio in the repeat runs, not every such curve was filed as active; the % refers to the signal ratio)
In short: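 Antagonist mode: compounds added to beta-lactamase reporter HEK293T ER-beta-UAS cells stimulated with E2 (1nM final), 16 hr at 37C. LiveBLAzer B/G FRET substrate, 2 hours room temperature, fluorescence read-out.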

[20] = target: Estrogen receptor (Homo sapiens) (UniProt P03372); test: qHTS assay to identify small molecule agonists of the estrogen receptor alpha (ER-alpha) signaling pathway in the presence of an antagonist (AID 1259383; calls by dose curve; further: top concentration of the series differs between compounds; nearly all actives have a fitted effect of over 15% in size)
In short: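 Stably transfected VM7Luc4E2 reporter cells, kept 5 days in charcoal-stripped serum, received ICI-182,780 at 10.0nM final before compound addition. Following 22hr incubation at 37C and 5% CO2, luciferase signal was read by luminescence.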

Row | SMILES | Potency [1] | Potency [2] | outcome [3] | Potency [4] | Potency [5] | Potency [6] | Potency [7] | Potency [8] | Potency [9] | Potency [10] | outcome [11] | Potency [12] | Potency [13] | Potency [14] | Potency [15] | Potency [16] | Potency [17] | Potency [18] | Potency [19] | Potency [20]
1 | C[N+](C)(C)CCOC(N)=O | inactive | inactive | inactive | inactive | inactive | inactive | inactive | inactive | inactive | inactive | inactive | inactive | inactive |  |  |  |  |  |  | 
2 | CCOC(=O)/C=C/C(=O)O | inactive | inactive |  | inactive | inactive | inactive | inactive | inactive | inactive | inactive | inactive | inactive |  | inactive | inactive | inactive | inactive | inactive | inactive | inactive
3 | Cc1c(C(=O)NN2CCCCC2)nn(-c2ccc(Cl)cc2Cl)c1-c1ccc(Cl)cc1 | inactive | 26.6 µM (active) |  | inactive | inactive | inactive | inactive |  | inactive | inactive | inactive |  | inactive | inactive | inactive | inactive | inactive | inactive |  | inactive
4 | CCOCCn1c(C2CCN(CCc3ccc(C(C)(C)C(=O)O)cc3)CC2)nc2ccccc21 | inactive | inactive |  | inactive | inactive | inactive | inactive | inactive | inactive | inactive | inactive |  | inactive | inactive | inactive | inactive | inactive | inactive | inactive | inactive
5 | Nc1ccc(Cl)cc1[N+](=O)[O-] | inactive | 27 µM (active) |  |  | inactive | inactive |  | inactive | inactive | inactive | inactive | inactive |  | inactive | inactive | inactive |  |  |  | inactive
6 | CCN(CC)CCNC(=O)c1ccc(NC(C)=O)cc1 | inactive | inactive |  | inactive | inactive | inactive | inactive | inactive | inactive | inactive |  |  | inactive | inactive | inactive |  | inactive | inactive | inactive | inactive
7 | CCCOC(=O)c1ccc(C(=O)OCCC)nc1 | inactive | inactive |  |  | inactive | inactive | inactive | inactive | inactive | inactive | inactive |  | inactive | inactive |  | inactive | inactive | inactive | inactive | inactive
8 | CC(=O)[C@H]1CC[C@H]2[C@@H]3C[C@H](C)C4=CC(=O)CC[C@]4(C)[C@H]3[C@@H](O)C[C@]12C | inactive | inactive | inactive | inactive | inactive | inactive | inactive | inactive | 0.0841 µM (active) |  | inactive |  | inactive |  | inactive | inactive |  | inactive | inactive | 
9 | CNC(=O)N(c1ccccc1)c1ccccc1 | inactive | inactive |  | inactive | inactive | inactive | inactive | inactive | inactive | inactive | inactive | inactive | inactive | inactive | inactive | inactive |  |  |  | inactive
10 | COC(=O)c1cc(S(N)(=O)=O)ccc1OC | inactive | inactive |  | inactive | inactive | inactive | inactive | inactive | inactive | inactive | inactive |  | inactive | inactive | inactive | inactive | inactive |  |  | 
11 | Cc1cc(O)c2c(O)c3c(O)cccc3cc2c1 | inactive | inactive | inactive | inactive | inactive | inactive |  | inactive | inactive | inactive | inactive |  | inactive |  | inactive | inactive | inactive | inactive |  | 
12 | O=C(CCC1CCN(Cc2ccccc2)CC1)c1ccc2c(c1)NCCCC2 | inactive | 29.8 µM (active) |  | inactive | inactive | inactive | 29.8 µM (active) |  | inactive | inactive | inactive |  |  | 26.6 µM (active) | inactive |  | 10.6 µM (active) | inactive | inactive | 
13 | O=C(O)c1ccccc1NCCc1ccccc1 | inactive | inactive |  |  | inactive | inactive | inactive | inactive | inactive | inactive | inactive | inactive | inactive | inactive | inactive | inactive | inactive |  |  | 
14 | CC1=NN(c2ccc(C(=O)O)cc2)C(=O)C1 | inactive | inactive |  | inactive | inactive | inactive | inactive | inactive | inactive |  |  |  |  |  | inactive | inactive | inactive |  |  | 
15 | CC(=O)Nc1ccc(N)cc1 | inactive | inactive |  | inactive | inactive | inactive | inactive | inactive | inactive |  | inactive | inactive | inactive | inactive | inactive | inactive | inactive | inactive |  | inactive
